Assay results from PubChem BioAssay AID1159580 (chemical genetic matrix, 2015).
The whole screen tested about 5,500 compounds, of which about 2,000 (36%) were called active. Another 18% or so got no clear call; they are omitted. Cut-off read from the data, not from the text of the source: active = normalized growth mostly below about 0.91 (no sharp cut-off); inconclusive = no clear call, values can overlap the other calls; inactive = mostly above about 0.92. The list shows a part of the results.

Test: chemical genetic growth profiling, strain panel (AID 1159580);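 note: tested at 20 µM; growth read once vehicle control cultures reached saturation at 30 °C; 1 = growth at the plate median or of vehicle wells; lower values mean less growth of the strain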
Settings: growth OD

Measured: normalized growth

COc1cc2ccc(=O)oc2c2ccoc12
inactive: S. cerevisiae deletion strains, locus YJR066W, strain TOR1, hits give low values 0.965 | S. cerevisiae deletion strains, locus YKL009W, strain mrt4, hits give low values 0.902 | S. cerevisiae deletion strains, locus YKL068W, hits give low values 0.999 | S. cerevisiae deletion strains, locus YKL085W, strain MDH1 (second series), hits give low values 0.999 | S. cerevisiae deletion strains, locus YKL085W, strain MDH1, hits give low values 0.999 | S. cerevisiae deletion strains, locus YKR001C, strain vps1, hits give low values 0.901 | S. cerevisiae deletion strains, locus YKR026C, strain gcn3, hits give low values 0.999 | S. cerevisiae deletion strains, locus YKR091W, strain srl3, hits give low values 0.998 | S. cerevisiae deletion strains, locus YLL026W, hits give low values 0.982 | S. cerevisiae deletion strains, locus YLL041C, strain sdh2, hits give low values 0.991 | S. cerevisiae deletion strains, locus YLR039C, strain RIC1, hits give low values 1.09 | S. cerevisiae deletion strains, locus YLR058C, strain SHM2, hits give low values 0.987 | S. cerevisiae deletion strains, locus YLR102C, strain apc9, hits give low values 1.01 | S. cerevisiae deletion strains, locus YLR113W, strain HOG1, hits give low values 1.09 | S. cerevisiae deletion strains, locus YLR262C, strain YPT6 (second series), hits give low values 0.948 | S. cerevisiae deletion strains, locus YLR262C, strain YPT6, hits give low values 1.06 | S. cerevisiae deletion strains, locus YLR268W, strain sec22, hits give low values 0.97 | S. cerevisiae deletion strains, locus YLR342W, strain FKS1, hits give low values 1.01 | S. cerevisiae deletion strains, locus YLR370C, strain arc18, hits give low values 0.982 | S. cerevisiae deletion strains, locus YLR371W, strain rom2, hits give low values 0.947 | S. cerevisiae deletion strains, locus YLR384C, strain iki3, hits give low values 0.986 | S. cerevisiae deletion strains, locus YLR418C, strain cdc73, hits give low values 0.918 | S. cerevisiae deletion strains, locus YML016C, strain PPZ1, hits give low values 0.991 | S. cerevisiae deletion strains, locus YML124C, strain tub3, hits give low values 1 | S. cerevisiae deletion strains, locus YMR058W, strain fet3, hits give low values 0.941 | S. cerevisiae deletion strains, locus YMR078C, strain ctf18, hits give low values 0.977 | S. cerevisiae deletion strains, locus YMR125W, strain sto1, hits give low values 1.02 | S. cerevisiae deletion strains, locus YMR129W, hits give low values 0.971 | S. cerevisiae deletion strains, locus YMR205C, strain PFK2, hits give low values 0.993 | S. cerevisiae deletion strains, locus YMR223W, strain ubp8, hits give low values 0.937 | S. cerevisiae deletion strains, locus YMR231W, strain pep5, hits give low values 0.98 | S. cerevisiae deletion strains, locus YMR263W, strain SAP30, hits give low values 0.976 | S. cerevisiae deletion strains, locus YMR307W, strain GAS1, hits give low values 1.09 | S. cerevisiae deletion strains, locus YNL067W, strain RPL9B, hits give low values 0.977 | S. cerevisiae deletion strains, locus YNL128W, strain TEP1, hits give low values 0.871 | S. cerevisiae deletion strains, locus YNL183C, strain NPR1, hits give low values 0.977 | S. cerevisiae deletion strains, locus YNL233W, strain BNI4, hits give low values 0.982 | S. cerevisiae deletion strains, locus YNL271C, strain bni1, hits give low values 0.956 | S. cerevisiae deletion strains, locus YNL298W, strain CLA4, hits give low values 0.954 | S. cerevisiae deletion strains, locus YNL307C, strain MCK1, hits give low values 1.01 | S. cerevisiae deletion strains, locus YNR049C, strain mso1, hits give low values 1.02 | S. cerevisiae deletion strains, locus YNR052C, strain pop2, hits give low values 0.925 | S. cerevisiae deletion strains, locus YOL012C, strain htz1 0.781 | S. cerevisiae deletion strains, locus YOL147C, strain pex11, hits give low values 0.981 | S. cerevisiae deletion strains, locus YOR061W, strain CKA2, hits give low values 1 | S. cerevisiae deletion strains, locus YOR069W, strain VPS5, hits give low values 0.988 | S. cerevisiae deletion strains, locus YOR070C, strain gyp1, hits give low values 0.966 | S. cerevisiae deletion strains, locus YOR136W, strain idh2, hits give low values 0.971 | S. cerevisiae deletion strains, locus YOR144C, strain elg1, hits give low values 0.986 | S. cerevisiae deletion strains, locus YOR184W, strain ser1, hits give low values 0.994 | S. cerevisiae deletion strains, locus YOR231W, strain MKK1, hits give low values 0.991 | S. cerevisiae deletion strains, locus YOR265W, strain rbl2, hits give low values 0.952 | S. cerevisiae deletion strains, locus YOR270C, strain vph1, hits give low values 0.814 | S. cerevisiae deletion strains, locus YOR316C, strain cot1, hits give low values 0.981 | S. cerevisiae deletion strains, locus YPL240C, strain hsp82, hits give low values 0.965 | S. cerevisiae deletion strains, locus YPL241C, strain CIN2, hits give low values 0.997 | S. cerevisiae deletion strains, locus YPL256C, strain CLN2, hits give low values 1.06 | S. cerevisiae deletion strains, locus YPR119W, strain clb2, hits give low values 0.99 | S. cerevisiae deletion strains, locus YPR141C, strain kar3, hits give low values 1 | S. cerevisiae deletion strains, locus YPR167C, strain met16, hits give low values 0.97 | S. cerevisiae deletion strains, strain wtn01, hits give low values 0.969 | S. cerevisiae strains, strain wild type, hits give low values 1.02
active: S. cerevisiae deletion strains, locus YKL160W, strain elf1, hits give low values 0.894 | S. cerevisiae deletion strains, locus YLL001W, strain dnm1, hits give low values 0.87 | S. cerevisiae deletion strains, locus YLR027C, strain aat2, hits give low values 0.911 | S. cerevisiae deletion strains, locus YLR221C, strain rsa3, hits give low values 0.873 | S. cerevisiae deletion strains, locus YLR258W, strain gsy2, hits give low values 0.87 | S. cerevisiae deletion strains, locus YLR320W, strain mms22, hits give low values 0.752 | S. cerevisiae deletion strains, locus YLR357W, strain rsc2, hits give low values 1.16 [resistant] | S. cerevisiae deletion strains, locus YML032C, strain rad52, hits give low values 0.737 | S. cerevisiae deletion strains, locus YML120C, strain ndi1, hits give low values 0.844 | S. cerevisiae deletion strains, locus YNL071W, strain lat1, hits give low values 0.913 | S. cerevisiae deletion strains, locus YNL209W, strain ssb2, hits give low values 0.919 | S. cerevisiae deletion strains, locus YNL248C, strain rpa49, hits give low values 0.458 | S. cerevisiae deletion strains, locus YNL250W, strain rad50, hits give low values 0.856 | S. cerevisiae deletion strains, locus YNL322C, strain KRE1 (second series), hits give low values 0.793 | S. cerevisiae deletion strains, locus YOR001W, strain rrp6, hits give low values 0.732 | S. cerevisiae deletion strains, locus YOR080W, strain dia2, hits give low values 0.891 | S. cerevisiae deletion strains, locus YOR083W, strain WHI5, hits give low values 0.801 | S. cerevisiae deletion strains, locus YOR106W, strain vam3, hits give low values 0.755 | S. cerevisiae deletion strains, locus YOR290C, strain snf2, hits give low values 0.821 | S. cerevisiae deletion strains, locus YPL051W, strain arl3, hits give low values 0.863 | S. cerevisiae deletion strains, locus YPL078C, strain atp4, hits give low values 0.858 | S. cerevisiae deletion strains, locus YPL106C, strain sse1, hits give low values 0.748 | S. cerevisiae deletion strains, locus YPR163C, strain tif3, hits give low values 0.884
